For 7 sequences, binding signal results are on record in PMC7862700, “An all-to-all approach to the identification of sequence-specific readers for epigenetic DNA modifications on cytosine”.

Common to all, as to assay: DAPPL (digital affinity profiling via proximity ligation, sequencing); 10 mM Tris-HCl pH 7.5, 50 mM NaCl, 1 mM DTT, 4% glycerol, room temperature, 30 min; GST-TFs on glutathione beads, 16-mer random dsDNA library, 0.1% formaldehyde crosslink after washing; high values mean tight binding
What all share (settings): protein: recombinant; tags: N-terminal GST; dsDNA, one strand shown

For assay [1], the target named is T1, FLI1 (Homo sapiens, UniProt Q01543 1-452).
T1 sequence: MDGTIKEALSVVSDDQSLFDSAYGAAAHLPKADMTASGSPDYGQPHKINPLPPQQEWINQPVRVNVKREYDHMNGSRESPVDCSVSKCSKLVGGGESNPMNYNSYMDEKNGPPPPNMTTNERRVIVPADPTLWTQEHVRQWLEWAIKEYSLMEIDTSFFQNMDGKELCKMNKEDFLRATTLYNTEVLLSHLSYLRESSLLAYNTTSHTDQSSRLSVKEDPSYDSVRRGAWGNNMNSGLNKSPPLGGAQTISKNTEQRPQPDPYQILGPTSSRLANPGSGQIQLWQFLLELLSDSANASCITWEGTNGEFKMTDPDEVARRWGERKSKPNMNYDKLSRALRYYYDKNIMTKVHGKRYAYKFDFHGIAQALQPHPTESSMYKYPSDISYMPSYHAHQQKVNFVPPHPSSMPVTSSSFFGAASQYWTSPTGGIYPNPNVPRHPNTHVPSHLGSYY
In a few lines:
(§1)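 Pools of DNA-barcoded human transcription factors, expressed in yeast as GST fusions on glutathione beads and combined with a tag-only sample, were incubated with 200 nmole of a 16-mer random double-stranded DNA library. Incubation took 30 min at room temperature in Tris/NaCl/DTT/glycerol buffer and was followed by washing, 0.1% formaldehyde crosslinking, proximity ligation (BsaI/T4 ligase, 1 h, 37 °C), PCR amplification and sequencing on an Illumina NextSeq500. Binding signal is the ratio of a hexamer's read frequency for a factor to its frequency for the tag-only sample.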

Assay [2] deals with T2, ELK1 (Homo sapiens, UniProt P19419 1-428).
T2 sequence: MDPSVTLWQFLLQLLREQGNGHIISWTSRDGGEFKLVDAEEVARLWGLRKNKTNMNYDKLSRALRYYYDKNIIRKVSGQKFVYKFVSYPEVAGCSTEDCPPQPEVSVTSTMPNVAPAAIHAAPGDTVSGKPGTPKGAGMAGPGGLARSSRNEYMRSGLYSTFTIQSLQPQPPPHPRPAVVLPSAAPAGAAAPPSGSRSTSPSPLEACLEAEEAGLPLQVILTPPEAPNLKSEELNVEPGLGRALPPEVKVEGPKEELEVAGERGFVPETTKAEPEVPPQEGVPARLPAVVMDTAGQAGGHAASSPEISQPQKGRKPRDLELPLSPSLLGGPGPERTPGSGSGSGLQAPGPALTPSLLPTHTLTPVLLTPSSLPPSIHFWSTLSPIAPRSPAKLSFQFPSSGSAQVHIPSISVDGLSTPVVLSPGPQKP
The gist of the method: as §1

Assay [3] addresses T3, GABPA (Homo sapiens, UniProt Q06546 1-454).
T3 sequence: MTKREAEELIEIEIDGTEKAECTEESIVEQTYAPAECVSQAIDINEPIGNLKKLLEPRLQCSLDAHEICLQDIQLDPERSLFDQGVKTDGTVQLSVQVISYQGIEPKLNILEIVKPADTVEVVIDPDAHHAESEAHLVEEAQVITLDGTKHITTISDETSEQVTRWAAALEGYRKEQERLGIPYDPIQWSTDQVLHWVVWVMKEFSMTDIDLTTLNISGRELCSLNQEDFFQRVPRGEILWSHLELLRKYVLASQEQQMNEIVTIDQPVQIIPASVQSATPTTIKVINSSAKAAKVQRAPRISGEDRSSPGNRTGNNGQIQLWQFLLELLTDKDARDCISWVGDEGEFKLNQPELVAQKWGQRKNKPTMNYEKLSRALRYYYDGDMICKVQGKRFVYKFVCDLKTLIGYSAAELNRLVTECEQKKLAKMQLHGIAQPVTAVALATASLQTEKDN
The gist of the method:
as §1

In assay [4] the target is T4, ERG (Homo sapiens, UniProt P11308 1-479).
T4 sequence: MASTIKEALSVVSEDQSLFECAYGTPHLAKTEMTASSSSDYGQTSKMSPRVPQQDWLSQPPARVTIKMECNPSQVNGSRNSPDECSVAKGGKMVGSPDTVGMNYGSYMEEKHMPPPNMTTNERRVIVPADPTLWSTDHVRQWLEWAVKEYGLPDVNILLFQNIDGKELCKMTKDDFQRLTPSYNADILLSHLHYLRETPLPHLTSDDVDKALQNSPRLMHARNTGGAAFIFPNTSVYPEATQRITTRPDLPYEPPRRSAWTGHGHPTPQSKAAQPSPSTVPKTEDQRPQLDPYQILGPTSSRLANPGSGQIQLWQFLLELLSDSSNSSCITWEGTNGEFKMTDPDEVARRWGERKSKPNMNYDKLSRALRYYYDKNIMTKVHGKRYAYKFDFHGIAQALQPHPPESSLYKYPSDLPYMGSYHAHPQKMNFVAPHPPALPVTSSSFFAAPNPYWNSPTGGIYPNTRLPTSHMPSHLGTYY
The gist of the method:
as §1

The target of assay [5] is ELF1 (Homo sapiens, UniProt P32519 1-619). The gist of the method:
as §1

Assay [6] concerns the target T5, EHF (Homo sapiens, UniProt Q9NZC4 1-300).
T5 sequence: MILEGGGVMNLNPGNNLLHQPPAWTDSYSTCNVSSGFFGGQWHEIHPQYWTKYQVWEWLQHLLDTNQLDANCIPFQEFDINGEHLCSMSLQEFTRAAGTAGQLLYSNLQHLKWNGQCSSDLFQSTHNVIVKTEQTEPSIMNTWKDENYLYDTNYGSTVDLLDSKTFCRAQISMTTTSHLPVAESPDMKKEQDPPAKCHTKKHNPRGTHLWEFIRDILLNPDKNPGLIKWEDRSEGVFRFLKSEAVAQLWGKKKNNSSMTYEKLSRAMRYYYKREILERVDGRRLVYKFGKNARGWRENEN
In a few lines:
as §1

Assay [7] deals with SPI1 (Homo sapiens, UniProt P17947 1-270). The gist of the method:
as §1

Assay [8] concerns the target SPIB (Homo sapiens, UniProt Q01892 1-262). The gist of the method:
as §1

Assay [9] deals with T6, ELK3 (Homo sapiens, UniProt P41970 1-407).
T6 sequence: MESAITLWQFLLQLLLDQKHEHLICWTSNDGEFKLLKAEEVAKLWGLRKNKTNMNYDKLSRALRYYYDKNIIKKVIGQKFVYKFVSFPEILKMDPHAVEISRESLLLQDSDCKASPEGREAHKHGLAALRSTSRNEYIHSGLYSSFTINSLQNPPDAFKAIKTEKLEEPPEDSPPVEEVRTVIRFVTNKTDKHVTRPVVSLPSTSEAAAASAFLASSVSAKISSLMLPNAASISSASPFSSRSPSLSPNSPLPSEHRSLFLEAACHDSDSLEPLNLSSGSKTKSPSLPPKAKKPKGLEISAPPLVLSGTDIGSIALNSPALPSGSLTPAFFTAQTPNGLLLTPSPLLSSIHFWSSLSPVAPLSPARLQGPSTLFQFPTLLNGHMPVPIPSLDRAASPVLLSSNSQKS
The gist of the method: as §1

SPIB, sequence (Q01892 whole entry): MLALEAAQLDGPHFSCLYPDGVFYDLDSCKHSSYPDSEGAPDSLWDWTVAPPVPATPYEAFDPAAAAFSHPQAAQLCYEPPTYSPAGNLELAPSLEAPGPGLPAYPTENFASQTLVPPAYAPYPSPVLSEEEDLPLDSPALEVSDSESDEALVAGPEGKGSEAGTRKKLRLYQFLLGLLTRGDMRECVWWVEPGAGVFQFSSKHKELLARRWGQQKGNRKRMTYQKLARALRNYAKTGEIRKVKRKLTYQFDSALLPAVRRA
ELF1, sequence (P32519 whole entry): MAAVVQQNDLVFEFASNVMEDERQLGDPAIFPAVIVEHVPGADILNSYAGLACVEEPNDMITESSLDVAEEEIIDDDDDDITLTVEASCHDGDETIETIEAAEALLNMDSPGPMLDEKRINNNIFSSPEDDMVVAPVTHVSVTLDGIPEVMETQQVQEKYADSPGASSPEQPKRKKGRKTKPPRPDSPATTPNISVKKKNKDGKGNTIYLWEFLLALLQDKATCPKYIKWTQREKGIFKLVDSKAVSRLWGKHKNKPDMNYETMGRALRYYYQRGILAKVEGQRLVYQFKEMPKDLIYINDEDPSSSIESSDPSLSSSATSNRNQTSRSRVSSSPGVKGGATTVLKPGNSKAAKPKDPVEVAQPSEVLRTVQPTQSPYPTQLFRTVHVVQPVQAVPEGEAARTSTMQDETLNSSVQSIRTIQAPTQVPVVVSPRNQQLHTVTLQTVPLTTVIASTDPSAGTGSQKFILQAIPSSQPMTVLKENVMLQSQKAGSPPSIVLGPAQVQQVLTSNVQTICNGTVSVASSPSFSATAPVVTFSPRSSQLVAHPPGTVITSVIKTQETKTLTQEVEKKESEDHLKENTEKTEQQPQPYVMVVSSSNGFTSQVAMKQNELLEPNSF

For the sequence TCCCTA, the binding signal in assay [1] is 1.35 fold enrichment (6-mer frequency, TF over GST control); in assay [2], 1.26 fold enrichment (6-mer frequency, TF over GST control); in assay [3], 1.26 fold enrichment (6-mer frequency, TF over GST control); in [4], 1.3 fold enrichment (6-mer frequency, TF over GST control); in [5], 1.32 fold enrichment (6-mer frequency, TF over GST control); in [6], 1.27 fold enrichment (6-mer frequency, TF over GST control). Also, the binding signal in [7] is 1.52 fold enrichment (6-mer frequency, TF over GST control); in assay [8] it was 1.32 fold enrichment (6-mer frequency, TF over GST control); in assay [9] it was 1.34 fold enrichment (6-mer frequency, TF over GST control).
On to TTAAGC, for which the binding signal in [1] is 1.18 fold enrichment (6-mer frequency, TF over GST control); in assay [2], 1.18 fold enrichment (6-mer frequency, TF over GST control); in assay [3] it was 1.24 fold enrichment (6-mer frequency, TF over GST control); in [4], 1.15 fold enrichment (6-mer frequency, TF over GST control); in [5] it was 1.18 fold enrichment (6-mer frequency, TF over GST control); in assay [6], 1.13 fold enrichment (6-mer frequency, TF over GST control). Moreover, the binding signal in [7] is 1.1 fold enrichment (6-mer frequency, TF over GST control); in assay [8], 1.08 fold enrichment (6-mer frequency, TF over GST control); in [9], 1.18 fold enrichment (6-mer frequency, TF over GST control).
For TTCCTG, the binding signal in assay [1] was 2.3 fold enrichment (6-mer frequency, TF over GST control); in [2], 2.3 fold enrichment (6-mer frequency, TF over GST control); in assay [3], 2.17 fold enrichment (6-mer frequency, TF over GST control); in assay [4], 2.59 fold enrichment (6-mer frequency, TF over GST control); in assay [5], 2.22 fold enrichment (6-mer frequency, TF over GST control); in [6], 2.23 fold enrichment (6-mer frequency, TF over GST control). Moreover, the binding signal is 2.64 fold enrichment (6-mer frequency, TF over GST control) in assay [7]; 2.36 fold enrichment (6-mer frequency, TF over GST control) in assay [8]; 2.28 fold enrichment (6-mer frequency, TF over GST control) in [9].
On to TTGCCC, for which the binding signal in [1] was 1.37 fold enrichment (6-mer frequency, TF over GST control); in [2], 1.43 fold enrichment (6-mer frequency, TF over GST control); in assay [3], 1.33 fold enrichment (6-mer frequency, TF over GST control); in assay [4], 1.28 fold enrichment (6-mer frequency, TF over GST control); in assay [5] it was 1.3 fold enrichment (6-mer frequency, TF over GST control); in assay [6] it was 1.22 fold enrichment (6-mer frequency, TF over GST control). In addition, the binding signal in assay [7] is 1.29 fold enrichment (6-mer frequency, TF over GST control); in [8], 1.33 fold enrichment (6-mer frequency, TF over GST control); in [9] it was 1.23 fold enrichment (6-mer frequency, TF over GST control).
Consider TGTTCT, for which the binding signal in assay [1] is 1.4 fold enrichment (6-mer frequency, TF over GST control); in [2], 1.4 fold enrichment (6-mer frequency, TF over GST control); in assay [3], 1.28 fold enrichment (6-mer frequency, TF over GST control); in assay [4], 1.38 fold enrichment (6-mer frequency, TF over GST control); in assay [5] it was 1.39 fold enrichment (6-mer frequency, TF over GST control); in [6], 1.4 fold enrichment (6-mer frequency, TF over GST control). Further, the binding signal is 1.29 fold enrichment (6-mer frequency, TF over GST control) in assay [7]; 1.35 fold enrichment (6-mer frequency, TF over GST control) in assay [8]; 1.21 fold enrichment (6-mer frequency, TF over GST control) in assay [9].
As to CTTCAC, the binding signal is 1.47 fold enrichment (6-mer frequency, TF over GST control) in [1]; 1.42 fold enrichment (6-mer frequency, TF over GST control) in [2]; 1.38 fold enrichment (6-mer frequency, TF over GST control) in assay [3]; 1.45 fold enrichment (6-mer frequency, TF over GST control) in assay [4]; 1.45 fold enrichment (6-mer frequency, TF over GST control) in assay [5]; 1.41 fold enrichment (6-mer frequency, TF over GST control) in assay [6]. Further, the binding signal is 1.37 fold enrichment (6-mer frequency, TF over GST control) in assay [7]; 1.41 fold enrichment (6-mer frequency, TF over GST control) in assay [8]; 1.38 fold enrichment (6-mer frequency, TF over GST control) in assay [9].
For the sequence TTTAGC, the binding signal in assay [1] was 1.04 fold enrichment (6-mer frequency, TF over GST control); in assay [2], 1.05 fold enrichment (6-mer frequency, TF over GST control); in assay [3], 1.2 fold enrichment (6-mer frequency, TF over GST control); in assay [4] it was 1.16 fold enrichment (6-mer frequency, TF over GST control); in assay [5] it was 1.19 fold enrichment (6-mer frequency, TF over GST control); in assay [6], 1.12 fold enrichment (6-mer frequency, TF over GST control). For the same sequence, the binding signal in [7] was 1.05 fold enrichment (6-mer frequency, TF over GST control); in assay [8], 1.14 fold enrichment (6-mer frequency, TF over GST control); in [9], 1.09 fold enrichment (6-mer frequency, TF over GST control).
